# This is a sample that favours compounds with a hit; in the whole collection about 4.6% have one here.
# TRHR PAM: allosteric enhancers of human TRH receptor. enhancement, % at 2 µM. actives 0.66% (n = 360,000). TRHR cells, fluo-8 calcium fluorescence, EC20 TRH enhancement. P34981; in the data active means enhancement above about 30%
#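 TRHR-expressing cells loaded with fluo-8 calcium dye were read kinetically (ex 480/em 530) during compound addition, then stimulated with an EC20 of TRH (10 nM final). Enhancement of the Gq-mediated intracellular calcium response was scored.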
# D1 ag: agonists of human D1 dopamine receptor. P21728. actives 1% (n = 360,000). HEK293 T-REx D1 cells, calcium flux, agonist mode. activation, % at 2 µM
# Target sequence (P21728 whole entry, looked up): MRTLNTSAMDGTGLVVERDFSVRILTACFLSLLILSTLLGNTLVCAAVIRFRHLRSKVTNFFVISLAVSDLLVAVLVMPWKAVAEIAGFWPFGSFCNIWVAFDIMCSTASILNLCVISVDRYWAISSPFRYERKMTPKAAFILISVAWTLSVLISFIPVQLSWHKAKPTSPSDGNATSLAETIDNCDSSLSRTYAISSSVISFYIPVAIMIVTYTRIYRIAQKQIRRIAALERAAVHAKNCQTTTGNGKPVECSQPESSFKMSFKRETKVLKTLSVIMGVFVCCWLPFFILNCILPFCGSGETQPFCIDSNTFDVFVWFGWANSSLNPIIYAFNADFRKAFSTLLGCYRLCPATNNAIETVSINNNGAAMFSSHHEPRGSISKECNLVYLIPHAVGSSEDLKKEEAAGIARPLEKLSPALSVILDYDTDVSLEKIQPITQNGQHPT
#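 Tetracycline-induced HEK293 TREx D1 cells, force-coupled to calcium signalling, were dye-loaded with a no-wash calcium kit. Compound was pin-added after a 10 s baseline. Fluorescence was read kinetically at 1 cycle/s for 180 s, with calcium rises flagged as agonism.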
# D1 antagonist: blocks dopamine activation of the human D1 receptor. HEK293 TREx D1 cells, calcium flux, dopamine EC80; stronger effect = lower value. activity change, negative = inhibition, % at 10 µM. actives 3.2% (n = 360,000). AID 504652; in the data active means activity change below about -30%
#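 Inducible Hek293 Trex D1 cells (tetracycline, overnight, 30 C). Calcium dye 30–90 min RT. Antagonist mode: EC80 dopamine added after 180 s compound read.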
# D1 potentiator: enhances dopamine response at the human D1 receptor; actives 0.036% (n = 360,000); potentiation, % at 10 µM; P21728; AID 504651; HEK293 TREx D1 cells, calcium flux, dopamine EC20 potentiation; in the data active means potentiation above about 30%
# TRHR ag: activates the human TRH receptor | TRHR cells, calcium flux fluo-8, FDSS agonist mode | actives 0.18% (n = 360,000) | activation, % at 2 µM | AID 493084 | P34981
#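 TRHR-expressing cells, plated overnight in medium with 10% serum, were loaded with fluo-8 calcium dye at room temperature. After a 10 s baseline, library compound was pin-added and calcium release was recorded kinetically (ex 480/em 530) as agonist response.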
# A number is an active result; – = inactive; · = no result given. Unless noted, no stated cut-off is given here; in the data, active means activation above about 30%; inactive means the rest.
SMILES,TRHR PAM,D1 ag,D1 antagonist,D1 potentiator,TRHR ag
COC(=O)c1cn(-c2ccccc2)nc1-c1ccc(OC)c(OC)c1,–,–,–,–,–
CCCc1cc(C(=O)OCC(=O)N(CCC)c2c(N)n(Cc3ccccc3)c(=O)[nH]c2=O)sc1C,–,–,–,39.6,–
O=S(=O)(c1cccc(Cl)c1)c1nnn2c1nc(NC1CCCC1)c1sccc12,–,–,-72,–,–
O=[N+]([O-])c1ccc(N2CCN(c3ccccc3O)CC2)c(Cl)c1,–,–,-36,–,–
Cc1ccc(CN(C(=O)COc2ccc(Cl)cc2Cl)C2CCS(=O)(=O)C2)o1 (stereo not drawn),–,–,–,–,–
COc1ccccc1COC(=O)C(NC(=O)c1ccc(C)cc1)C(C)C (stereo not drawn),–,–,-32.0,–,–
CNS(=O)(=O)c1cccc(C(=O)OCC(=O)c2cc(C)n(CC3CCCO3)c2C)c1 (stereo not drawn),–,–,–,–,–
COc1ccccc1C1Nc2c(sc3nc(C)cc(C)c23)C(=O)N1c1ccccc1 (stereo not drawn),–,–,–,–,–
O=C(c1ccc2c(c1)OCO2)N1CCC(Cc2ccccc2)CC1,–,–,-40.3,–,–
Cc1cccc(NC(=O)CSc2nc(-c3cccs3)cc(C(F)(F)F)c2C#N)c1C,–,49,–,–,–
CCOc1ccc(-c2cc(CCCC(=O)NCCc3ccc(OCC)c(OCC)c3)no2)cc1,–,–,-33,–,–
Cc1ccc(CCNC(=O)c2sc3ncccc3c2-n2c(C)ccc2C)cc1,–,–,–,–,–
COc1ccc(CN2C(=O)C(NC(=O)c3ccccc3C)(C(F)(F)F)N=C2c2ccccc2)cc1 (stereo not drawn),–,–,–,–,–
Cc1ccc(NC(=O)N2CCC(c3nc4c(nnn4Cc4cccc(Cl)c4)c(=O)[nH]3)CC2)cc1,–,–,-47,–,–
O=C(CCSc1ccc(Cl)c(Cl)c1)NC12CC3CC(CC(C3)C1)C2,–,41,–,–,–
CC(C)CN(C(=O)CN1CCN(c2cccc(Cl)c2)CC1)c1c(N)n(CC(C)C)c(=O)[nH]c1=O,–,–,–,–,–
O=S(=O)(c1ccc(Cl)cc1)N1CCCCCC1,–,–,–,–,–
COc1ccc(Cc2noc(CN3CCN(c4ccc(Cl)cn4)CC3)n2)cc1OC,–,–,-30.9,–,–
Cc1ccc(C(CC(=O)NCC2(c3ccccc3)CCCC2)c2ccccc2)c(O)c1 (stereo not drawn),–,–,–,–,–
COc1cc(C2C(C(=O)C(C)(C)C)=C(O)C(=O)N2Cc2ccccc2)ccc1O (stereo not drawn),–,–,–,–,–
COc1cc(O)c(C(CC(=O)N2CCCCC2)c2cc(OC)c(OC)c(OC)c2)c(OC)c1 (stereo not drawn),–,–,–,–,–
CCc1cccc(NC(=O)C(Cc2ccccc2)NS(=O)(=O)c2ccc3c(c2)oc(=O)n3C)c1 (stereo not drawn),–,31,–,–,–
CCOc1ccc(N2CC(C(=O)Nc3ccccn3)CC2=O)cc1 (stereo not drawn),–,–,-36,–,–
O=C(CCc1ccccc1)NCc1nc2cccnc2n1Cc1ccc(F)cc1,–,–,–,–,–
O=C(Nc1nc2n(n1)C(c1ccc(F)cc1)C=C(c1ccc(Cl)cc1)N2)c1ccc([N+](=O)[O-])cc1 (stereo not drawn),–,–,–,–,–
SMILES,TRHR PAM,D1 ag,D1 antagonist,D1 potentiator,TRHR ag
Cn1cc(CNCC2CCCO2)c(-c2ccc(Oc3ccccc3)cc2)n1 (stereo not drawn),–,46,–,–,–
Cc1ncc(CN2CCCC(C(=O)Nc3ccc(-c4cccc(F)c4)cc3)C2)n1C (stereo not drawn),–,–,-31.6,–,–
Cc1ccc(-c2nnn(CC(=O)N(c3ccccc3F)C(CC(C)C)C(=O)NCC3CCCO3)n2)cc1 (stereo not drawn),–,–,-37.8,–,–
O=c1[nH]c(SCc2c(F)cccc2Cl)nc2c1CCC2,–,–,–,–,–
CC(C)(C)c1ccc2c(c1)N(CC(=O)O)C(=O)CO2,–,–,–,–,–
CC(=O)c1ccc(NC(=O)CSc2nnc3ccc(-c4ccc(F)cc4)nn23)cc1,–,–,·,–,–
Cc1ccc(NC(=O)c2c(C)oc3ncnc(N4CCCCC4)c23)c(C)c1,–,–,–,–,–
COc1ccc(-n2nc(C(=O)NCCc3ccc(OC)c(OC)c3)c3c4ccccc4n(C)c3c2=O)cc1,–,–,–,–,–
Cc1ccc(S(=O)(=O)N2CCC(c3ccncc3)CC2)c(C)c1,–,–,-34,–,–
CCOC(=O)c1cc(C)n(CC2CCC(C(=O)Nc3ccc(Cl)cc3)CC2)c1C (stereo not drawn),–,–,-33.8,–,–
COc1ccc(/C=C/C(=O)C2CC2)cc1Cn1nc(C)c([N+](=O)[O-])c1C,38,–,–,–,–
Cc1nc(=O)c(-c2ccccc2)c(C)n1CCO,–,–,-37,–,–

# Assay outcomes as filed in PubChem BioAssay.
